An excerpt weighted towards active compounds, which were near 4.5% of everything screened.
BJeLR viability: kills HRASV12-expressing BJeLR cells | AID 1554 | BJeLR (HRASV12) viability, CellTiter-Glo ATP luminescence, 48 h | hit rate 0.17% among 300,000 | inhibition, % (concentration not given with the values); in the data active = inhibition above about 50%
Mtb FBA inh: Mtb fructose-bisphosphate aldolase inhibition. P9WQA3. purified M. tuberculosis FBA, fluorescence read-out. inhibition, % at 1 µM. hit rate 2.3% among 360,000. AID 588726; in the data active = inhibition above about 27%;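 note: 0% = vehicle and 100% = reference inhibitor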
Target sequence (P9WQA3 whole entry, looked up): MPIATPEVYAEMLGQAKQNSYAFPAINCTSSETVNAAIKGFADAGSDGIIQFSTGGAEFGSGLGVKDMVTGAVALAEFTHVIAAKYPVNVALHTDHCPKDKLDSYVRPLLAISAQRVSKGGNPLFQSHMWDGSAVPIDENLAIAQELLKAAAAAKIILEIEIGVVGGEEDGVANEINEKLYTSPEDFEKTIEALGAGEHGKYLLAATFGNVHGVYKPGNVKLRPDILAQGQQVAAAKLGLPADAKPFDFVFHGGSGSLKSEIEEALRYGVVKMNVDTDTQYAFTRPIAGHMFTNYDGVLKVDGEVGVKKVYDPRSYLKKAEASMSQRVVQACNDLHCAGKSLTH
GDH-TPI counter: GDH-TPI coupled enzyme inhibition counter-screen. GDH-TPI coupled enzyme counterscreen, NADH absorbance. inhibition, % at 4.8 µM. hit rate 1.2% among 360,000. AID 588335; in the data active = inhibition above about 30%;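 note: 0% = DMSO wells and 100% = wells lacking the enzyme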
PfHsp40 rescue: restores yeast growth despite PfHsp40 toxicity; growth rescue, % at 12.5 µM; S. cerevisiae expressing PfHsp40, growth rescue, ATP luminescence; hit rate 0.68% among 340,000; in the data active = growth rescue above about 28%, passing the limit was not always enough;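 note: yeast W303a lacking pdr1 and pdr3 grown in galactose medium; growth measured after three days at 30 °C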
PrP 5UTR inh: inhibition of PrP 5' UTR reporter expression; hit rate 0.35% among 340,000; AID 488862; cell-based PrP 5' UTR mRNA reporter, plate reader; inhibition, % (no concentration beside the values); in the data active = inhibition above about 52%; note: 0 = median of the neutral control wells
PrPC TRFRET: reduces human prion protein on the cell surface; cell surface PrPC, TR-FRET read-out; inhibition, % at 13.8 µM; hit rate 0.43% among 370,000; AID 720596; in the data active = inhibition above about 24%; note: 0% = median of the test wells and 100% = reference compound wells
Active calls of the source: *.

`N#CCc1ccc(-c2cccc3nccn23)cc1` gave Mtb FBA inh active, GDH-TPI counter 8.4 and PrPC TRFRET -11.4.
`CCOC(=O)[C@@]12CCC3=C1N(CCC3)C(=O)[C@H](CC(=O)N1CCN(C(=O)C3CC3)CC1)C2` gave PrPC TRFRET -2.8.
Screening CN(C)Cc1c(O)ccc2[nH]cnc12 returned BJeLR viability 0.3, Mtb FBA inh -2.6, GDH-TPI counter -3.9, PfHsp40 rescue -0.7, PrP 5UTR inh -14.8 and PrPC TRFRET -2.1.
CCc1ccc(NC(=O)C2CCN(S(=O)(=O)c3c(C)noc3/C=C/N(C)C)CC2)cc1 was read as BJeLR viability 6.2, Mtb FBA inh -4.2, GDH-TPI counter 23.9, PfHsp40 rescue -2.7, PrP 5UTR inh -12.4 and PrPC TRFRET 0.8.
Screening O=C1c2ccccc2[C@@H]2Cc3csc[n+]3[C@H]12 returned PrPC TRFRET 1.7.
`COc1ccc2c(c1)CN1CN(Cc3ccccc3)S(=O)(=O)CC21` (stereo unspecified) gave PrPC TRFRET -8.2.
For Cc1ccccc1CN1CCCCC(NC(=O)Nc2ccccc2-c2ccccc2)C1=O (stereo unspecified) the results were PrPC TRFRET 8.2.
c1ccc(-c2nnc3n2N=C(c2ccc4ccccc4c2)CS3)cc1 was read as PrPC TRFRET 4.2.
Screening O=C1C=CC2(C=C1)O[C@H](Cc1ccccc1)[C@@H](Cc1ccccc1)O2 returned Mtb FBA inh -0.6, GDH-TPI counter -2.3, PfHsp40 rescue -0.6, PrP 5UTR inh -8.1 and PrPC TRFRET 88.9*.
For O=C(CSc1nnc(-c2ccccc2)n1-c1ccc(Cl)cc1)NN=Cc1c[nH]c2ccccc12 the results were PrPC TRFRET 9.2.
Screening Cc1cccn2c(=O)c3cc(S(=O)(=O)c4ccc(F)cc4)c(=N)n(Cc4ccco4)c3nc12 returned BJeLR viability 3.5, Mtb FBA inh 116.0*, GDH-TPI counter 0.0, PfHsp40 rescue -1.3, PrP 5UTR inh -4.1 and PrPC TRFRET -6.1.
`O=[N+]([O-])c1cc(Br)cc(/C=N/n2cnnc2)c1O` gave BJeLR viability 2.9, Mtb FBA inh -8.4, GDH-TPI counter 2.8, PfHsp40 rescue 203.7*, PrP 5UTR inh -10.8 and PrPC TRFRET -23.0.
For COc1ccc2nc(NC(=O)c3cc(C)oc3C)sc2c1 the results were BJeLR viability 21.4, Mtb FBA inh -0.2, GDH-TPI counter 13.3, PfHsp40 rescue 0.4, PrP 5UTR inh -52.9 and PrPC TRFRET 2.1.
Screening Cc1noc(/C=C/N(C)C)c1S(=O)(=O)N1CCCC(C(=O)NCc2ccc(F)cc2)C1 (stereo unspecified) returned BJeLR viability 3.1.
`C=CCN1C(=O)[C@@H](CC(=O)N2CCOCC2)[C@]2(C(=O)OCC)CCCCC/C=C/12` gave PrPC TRFRET 6.9.
Screening O=C1CC(N2CCN(c3ccc(C(=O)c4ccc(F)cc4)cc3)CC2)C(=O)N1 (stereo unspecified) returned BJeLR viability 2.3, Mtb FBA inh 1.9, GDH-TPI counter 47.6*, PfHsp40 rescue -1.9, PrP 5UTR inh -26.9 and PrPC TRFRET 2.7.
For COc1ccc(-c2oc3ccccc3c2C#CC(C)(C)O)cc1 the results were Mtb FBA inh 21.4, GDH-TPI counter 12.6, PfHsp40 rescue 38.4*, PrP 5UTR inh -9.6 and PrPC TRFRET 13.5.
Screening CCn1cc(/C=C(\NC(=O)c2ccccc2F)C(=O)NCCCn2ccnc2)c2ccccc21 returned BJeLR viability -1.3, Mtb FBA inh -5.1, GDH-TPI counter 32.8*, PfHsp40 rescue -1.1, PrP 5UTR inh 9.2 and PrPC TRFRET -11.7.
`CC1(C)Cc2c(sc3ncnc(N)c23)CO1` gave BJeLR viability 5.7, Mtb FBA inh 1.8, GDH-TPI counter -12.2, PfHsp40 rescue -0.6, PrP 5UTR inh -22.6 and PrPC TRFRET -2.3.
`Cc1nc2nc[nH]c2cc1Br` gave BJeLR viability 2.4, Mtb FBA inh -0.3, GDH-TPI counter -14.1, PfHsp40 rescue 2.6, PrP 5UTR inh -4.1 and PrPC TRFRET 2.6.
`Clc1ccc2c(c1)c1ccccc1n2CN1CCOCC1` gave BJeLR viability -0.3, Mtb FBA inh -0.2, GDH-TPI counter 8.2, PfHsp40 rescue 31.2*, PrP 5UTR inh -13.0 and PrPC TRFRET -2.7.
For C=CC(=O)N1C/C(=C/c2ccccc2)C(=O)/C(=C\c2ccccc2)C1 the results were Mtb FBA inh 1.4, GDH-TPI counter 31.6*, PfHsp40 rescue 0.0, PrP 5UTR inh -7.6 and PrPC TRFRET 1.4.
For CC(=O)C(Sc1ccc2nnc(-c3ccc(F)cc3)n2n1)C(C)=O the results were BJeLR viability 5.2, Mtb FBA inh 3.2, GDH-TPI counter 8.1, PfHsp40 rescue -0.5, PrP 5UTR inh -10.5 and PrPC TRFRET -6.7.
`O=C(Nc1ccc(F)cc1)C(c1ccccc1)N1CCN(S(=O)(=O)c2ccc3ccccc3c2)CC1` (stereo unspecified) gave BJeLR viability -6.1, Mtb FBA inh 29.8*, GDH-TPI counter 12.4, PfHsp40 rescue 1.0, PrP 5UTR inh 1.3 and PrPC TRFRET 19.1.
Screening c1ccc(-c2nnc3n2N=C(c2ccc4ccccc4c2)CS3)nc1 returned PrPC TRFRET -17.4.
COC(=O)c1cc(-c2cccs2)c(=O)n2c1CCC2 was read as PrPC TRFRET -16.9.
COc1ccc2c(C)nc(Nc3nc(-c4ccccc4)cc(=O)[nH]3)nc2c1 was read as BJeLR viability 57.8*, Mtb FBA inh 4.2, GDH-TPI counter 11.1, PfHsp40 rescue 0.1, PrP 5UTR inh 17.8 and PrPC TRFRET -2.2.
C=CCOc1ccc(/C=N/NC(=O)c2c(C)nc3ccc(Cl)cn23)cc1 was read as BJeLR viability 6.9, Mtb FBA inh 0.1, GDH-TPI counter 26.5, PfHsp40 rescue inconclusive, PrP 5UTR inh -16.5 and PrPC TRFRET 9.1.
Screening O=C1CCC[C@H]2C[C@H](NCc3ccc(Br)cc3)CC[C@]23CCCN13 returned PrPC TRFRET -3.0.
Screening CN(C)C1=NC(=O)/C(=C\c2ccccc2)S1 returned BJeLR viability 1.8, Mtb FBA inh -3.5, GDH-TPI counter 31.1*, PfHsp40 rescue -0.8, PrP 5UTR inh -29.9 and PrPC TRFRET -21.0.
For O=S(=O)(c1ccc(F)cc1)c1snnc1-c1ccccc1 the results were BJeLR viability 60.9*, Mtb FBA inh 1.0, GDH-TPI counter -3.1, PfHsp40 rescue 10.7, PrP 5UTR inh -61.2 and PrPC TRFRET -3.5.
Screening O=S(=O)(O)c1nc2ccccc2[nH]1 returned BJeLR viability 2.9, Mtb FBA inh -0.3, GDH-TPI counter 2.5, PfHsp40 rescue -0.7, PrP 5UTR inh -15.6 and PrPC TRFRET -2.2.
O=C(Nc1ccc2nc(-c3cccs3)[nH]c2c1)c1cccs1 was read as BJeLR viability -4.9, Mtb FBA inh 8.6, GDH-TPI counter 53.6*, PfHsp40 rescue -1.6, PrP 5UTR inh -46.7 and PrPC TRFRET -16.8.

Screens: PubChem, several laboratories
